Calls of active or inactive are those of the source. The call rests on the fitted dose curve; in most records, active means well fitted curve in the direction sought with a large enough effect; inconclusive means small, poorly fitted or top-dose-only effect, or another doubt; inactive means no such curve, though single readings can be large or run the other way.
Experiment: Cellular Toxicity (caspase-3) MRC-5 (AID 659);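 further: cells exposed to compound for 16 h at 37 °C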
Details: MRC-5 cells, luminescence, normalized: DMSO 0%, 10 µM staurosporine 100%; series mostly up to 91.7 µM
From the text: NIH Chemical Genomics Center [NCGC]
NIH Molecular Libraries Screening Centers Network [MLSCN]
National Institutes of Environmental Health Sciences [NIEHS]
National Toxicology Program [NTP]
We have developed a 1536-well cell-based assay for quantitative high throughput screening (qHTS) against a number of cell lines to determine in vitro caspase 3/7 activity of small molecules. This particular assay uses the MRC-5 cell line which is derived from human normal lung fibroblasts.
NCGC Assay Protocol Summary:
The Caspase-Glo 3/7 assay (Promega) is a homogeneous method to measure caspase-3 and caspase-7 activities in cultured cells. The quantitation of caspase 3/7 activity is based on the cleavage of a peptide-aminoluciferin substrate. After caspase cleaves the substrate the free aminoluciferin is liberated and serves as the substrate of luciferase, which generates the light. The luminescent signal is proportional to amount of caspase 3/7 activity present.
Using the Caspase-Glo 3/7 assay, the amount of caspase 3/7 activity was measured in the MRC-5 line with complete culture medium following compound treatment for 16 hours. The assay was performed in opaque white 1536-well plates. In the screen, tamoxifen and staurosporine were used as positive controls. Library compounds were measured for their ability to cause the activation of caspase 3/7 in the cell line, as reflected by an increase in luminescence signal, in a concentration-dependent manner. Data were normalized to the controls for basal activity (DMSO only) and 100% stimulation (10 uM staurosporine). AC50 values were determined from concentration-response data modeled with the standard Hill equation.
qHTS protocol for caspase 3/7 assay in MRC-5 cells
[Step] [Parameter] [Value] [Description]
1. Reagent; 5 uL; 1500 MRC-5 cells/well
2. Time; 5 hr; 37 °C incubation
4. Controls; 23 nL; Tamoxifen 0.23 uM to 100 uM & staurosporine 1.4 pM to 100 uM
5. Time; 16 hr; 37 °C incubation
6. Reagent; 5 uL; Caspase-Glo 3/7 reagent
7. Time; 1 hr; Room Temperature
8. Detection; Luminescence; Viewlux plate reader
Keywords: caspase 3/7, apoptosis, MRC-5 cell line, luminescence, NTPHTS, NTPHTS_NCGC, NIEHS, EPA, DSSTox, MLSMR, MLSCN, NIH Roadmap, qHTS, NCGC

Compound | outcome
Nc1c(Cl)cc([N+](=O)[O-])cc1Cl | inactive
Nc1ccc2ccccc2c1 | inactive
O=c1ccc(=O)[nH][nH]1 | inactive
O=[N+]([O-])c1ccccc1O | inactive
Cc1ccc2c(C)cccc2c1 | inactive
O=[N+]([O-])c1cccc2c([N+](=O)[O-])cccc12 | inactive
OC[P+](CO)(CO)CO | inactive
O=[N+]([O-])c1cc(Cl)c(Cl)c(Cl)c1 | inactive
COC(C)(C)C | inactive
C=CCCC#N | inactive
CCCCNC(=O)n1c(NC(=O)OC)nc2ccccc21 | inactive
[N-]=[N+]=[N-] | inactive
C=CC#N | inactive
CC(C#N)CCC#N (stereo not given) | inactive
Nc1ccc([N+](=O)[O-])cc1N | inactive
O=[N+]([O-])c1ccccc1-c1ccccc1 | inactive
C=CCc1cc(OC)c2c(c1)OCO2 | inactive
Nc1ccc(-c2ccc(N)c(Cl)c2)cc1Cl | inactive
CC[N+](=O)[O-] | inactive
S=C1NCCN1 | inactive

Compound | outcome
Cl/C=C/CCl | inactive
Oc1cc(Cl)c(Cl)c(Cl)c1Cl | inactive
Clc1cccc(Cl)c1 | inactive
O=C(Cl)OCc1ccccc1 | inactive
ClCc1ccccc1 | inactive
C=CC(=O)OCCO | inactive
Cc1ccc(N)c(C)c1 | inactive
CN(C)c1ccccc1 | inactive
COc1c(C(C)(C)C)cc([N+](=O)[O-])c(C)c1[N+](=O)[O-] | inactive
NNC(N)=S | inactive
CCCCOC(=O)c1ccccc1N | inactive
N#CC(Cl)(Cl)Cl | inactive
CC(C)[N+](=O)[O-] | inactive
Cc1ccc(N)cc1C | inactive
CCOP(=S)(OCC)SCCSCC | inactive
S=c1[nH]c2ccccc2[nH]1 | inactive
c1ccc(C2CO2)cc1 (stereo not given) | inactive
CC12CC1(C)C(=O)N(c1cc(Cl)cc(Cl)c1)C2=O (stereo not given) | inactive
Oc1cc(Cl)cc(Cl)c1 | inactive
ClCC(Cl)CCl | inactive
